The source made the active and inactive calls. How the source made its calls: active means hit-call score of the fitted dose curve at least 0.9, where 1 is the maximum; inactive means score below 0.9.

Read-out in this experiment: Plasminogen Activator Inhibitor-1 (PAI1), SERPINE1 (gene 5054)
The experiment in a line: BSK_BF4T_PAI1: BioMAP Diversity Plus: BF4T Assay for Plasminogen Activator Inhibitor-1 (PAI1) Biomarker Activity (AID 2284273). As to conditions: primary human bronchial epithelial cells with fibroblasts. As to the method: BSK_BF4T is a cell-based, multiplexed-readout assay that uses bronchial epithelial cells and dermal fibroblasts, a human vascular primary cell, with measurements taken at 24 hours after chemical dosing in a microplate: 96-well plate.BSK_BF4T_PAI1 is an assay component measured in the BSK_BF4T assay. It measures PAI-1 antibody related to regulation of gene expression using ELISA technology.Data from the assay component BSK_BF4T_PAI1 was analyzed at the endpoint, BSK_BF4T_PAI1, in the positive analysis fitting direction relative to DMSO as the negative control and baseline of activity. Using a type of binding reporter, gain or loss-of-signal activity can be used to understand protein changes. To generalize the intended target to other relatable targets, this assay endpoint is annotated to the 'cytokine' intended target family, where the subfamily is 'plasmogen activator inhibitor'.
The levels of cell surface (or secreted, indicated by the prefix "s") biomarker endpoints were measured by ELISA. Overt cytotoxicity to cells in confluent adherent cultures (all systems other than the BT system) was assessed by measuring total protein levels using sulforhodamine B (SRB) staining in parallel cultures at the time of biomarker measurements, indicated as SRB endpoints. For proliferation assays for adherent cell types, individual cell types are cultured at sub-confluence and relative cell numbers quantified by SRB staining at time points optimized for each system (48 h: 3C and CASM3C systems; 72 h: BT and HDF3CGF systems; 96 h: SAg system). SRB was performed by staining cells with 0.1% SRB after fixation with 10% TCA and reading wells at 560 nm.Viability and proliferation of PBMC (T cells) was quantified by Alamar Blue reduction for the SAg and BT systems. For PBMC viability (referred to as PBMC Cytotoxicity within the assay endpoint names), cells were plated (75,000/well in a 96-well plate) and then chemical samples added for 1 h before addition of activators, SEB and TSST-1 (20 ng/mL final concentration each). Cells were incubated for 90 h. Then, Alamar Blue (20 uL/well) (Invitrogen, Cat DAL1100) was added for 6 h, and the plates were read with a fluorescence microplate reader at 546/580 nm (excitation/emission). For PBMC proliferation, cells were plated and activated as above but incubated for only 16 h prior to addition of Alamar Blue. Plates were read after 6 h.
`O=S(=O)(O)CCC(F)(F)C(F)(F)C(F)(F)C(F)(F)C(F)(F)C(F)(F)F`: the outcome was inactive. In the case of `C[Si](C)(C)C(F)(F)C(F)(F)C(F)(F)F`, the result was inactive. To `FC(F)C(F)(F)COCC1CO1` (stereo not given) belongs “inactive”; to `FC(F)=C(F)C(F)(F)C(F)(F)C(F)(F)C(F)(F)C(F)(F)C(F)(F)F`, “inactive”. The entry for `NCC(F)(F)C(F)(F)C(F)(F)C(F)(F)F` is “inactive”. With `FC(F)(F)C(F)(F)C(F)(F)C(F)(F)C(F)(F)C(F)(F)I`, the result was inactive. To `OC(O)(C(F)C(O)(O)C(F)(F)F)C(F)(F)F` belongs “inactive”; to `OCCC(F)(F)C(F)(F)C(F)(F)C(F)(F)F`, “inactive”. To `FC(F)(F)COC(OCC(F)(F)F)OCC(F)(F)F` belongs “inactive”. To `O=C(Cl)C(F)(F)C(F)(F)C(F)(F)C(=O)Cl` belongs “inactive”.

Values taken from PubChem BioAssay (EPA / NIEHS).
